Rab9 prom act: Rab9 promoter activation; 320,000 compounds, 2.8% hits; Potency, µM (highest dose often 9.22 µM), hits mostly activators; Huh7 Rab9 promoter-luciferase reporter, luminescence, 24 h; AID 485297; further: nearly all actives have a fitted effect of over 60% in size
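Using Huh7 cells stably transfected with Rab9 promoter–luciferase, compounds were incubated 24 h at 37 °C, 5% CO2; luciferase luminescence was read 10 min after reagent addition.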
NPC1 prom act: activates the NPC1 promoter | 320,000 compounds, 2.4% hits | Potency, µM (doses to about 9.22 µM), actives largely listed as activators | Huh7 NPC1 promoter luciferase reporter, 24 h; further: nearly all actives have a fitted effect of over 60% in size
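Luminescence from an NPC1 promoter-driven luciferase reporter in stably transfected Huh7 cells was measured after 24 h compound treatment at 37 °C, followed by 10 min ambient incubation with luciferase detection reagent.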
SMN2 splice enh: SMN2 splice variant enhancement | 210,000 compounds, 2.8% hits | HEK293 SMN2-luciferase splicing reporter, luminescence, 30-36 h | Potency, µM (series often up to 46.1 µM), most hits filed as activators | AID 1458; further: nearly all actives have a fitted effect of over 55% in size
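HEK293 cells carry an SMN2 […]–luciferase reporter in which exon 7 inclusion puts luciferase in frame. Cells were plated 10-12 h before compound addition, then incubated 30-36 h at 37C. ONE-Glo luminescence was read; sodium butyrate at 4.5 mM final served as control.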
Luc counter: blocks Kinase-Glo luciferase, a counter-screen artifact | Q27757 | Kinase-Glo luciferase, ATP luminescence, 8 min | 200,000 compounds, 0.28% hits | Potency, µM (doses to about 38.3 µM), usual class: inhibitors; further: nearly all actives have a fitted effect of over 60% in size
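Recombinant Kinase-Glo luciferase, 10 uM ATP (linear range), luciferin; imidazole pH 7.2 / KCl / MgCl2 / Tween / BSA buffer; 8 min RT; luminescence.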
FLuc counter: counter-screen for miR-21 project: firefly luciferase inhibitors or activators. P08659. purified FLuc, Km substrates, luminescence inhibition. Potency, µM (titrated, usually from 57.5 µM), actives largely listed as inhibitors. 360,000 compounds, 6.9% hits. AID 588342; further: nearly all actives have a fitted effect of over 55% in size
Target sequence (P08659 whole entry, looked up): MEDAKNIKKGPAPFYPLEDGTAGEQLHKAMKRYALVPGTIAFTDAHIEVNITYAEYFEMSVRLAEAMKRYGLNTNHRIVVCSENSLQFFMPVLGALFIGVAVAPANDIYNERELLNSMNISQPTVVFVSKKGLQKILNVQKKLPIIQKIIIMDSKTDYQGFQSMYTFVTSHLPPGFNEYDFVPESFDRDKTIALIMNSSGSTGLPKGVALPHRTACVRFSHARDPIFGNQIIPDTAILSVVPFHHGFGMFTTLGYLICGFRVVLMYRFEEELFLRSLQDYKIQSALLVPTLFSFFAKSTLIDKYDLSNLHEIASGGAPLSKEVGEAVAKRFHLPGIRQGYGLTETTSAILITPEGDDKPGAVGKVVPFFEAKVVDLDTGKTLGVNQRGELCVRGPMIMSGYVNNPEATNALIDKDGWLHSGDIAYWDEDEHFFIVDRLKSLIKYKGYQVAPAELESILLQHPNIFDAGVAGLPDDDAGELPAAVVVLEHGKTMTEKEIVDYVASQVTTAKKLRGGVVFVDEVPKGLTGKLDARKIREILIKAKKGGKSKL
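Purified P. pyralis luciferase (10nM final) with 10uM D-luciferin and 10uM ATP (Km levels) in 50mM Tris acetate pH 7.5, 10mM Mg acetate, 0.01% Tween-20, 0.05% BSA; qHTS 6-point titration, ~60 µM downward; luminescence read.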
ELG1 genotoxic: induces genotoxicity in HEK293T cells with luciferase-tagged ELG1; HEK293T ELG1-luciferase reporter, luminescence, 16 h; Potency, µM (series often up to 46 µM), actives largely listed as activators; 330,000 compounds, 1.3% hits; further: nearly all actives have a fitted effect of over 60% in size
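Step 1: seed 2,000 HEK293T ELG1-luciferase cells per well. Step 2: add compound or DMSO, incubate 16 hr at 37 °C. Step 3: ONE-Glo, 30 min at room temperature, read luminescence.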
Numbers stand for hits; – = inactive; ? = inconclusive; · = no result shown. In the library only some 7.5% were active in any assay of this set; here they are far more common. The call rests on the fitted dose curve; in most records, active means well fitted curve in the direction sought with a large enough effect; inconclusive means small, poorly fitted or top-dose-only effect, or another doubt; inactive means no such curve, though single readings can be large; an effect the other way counts as inactive or inconclusive.

SMILES	Rab9 prom act	NPC1 prom act	SMN2 splice enh	Luc counter	FLuc counter	ELG1 genotoxic
COc1ccccc1NC(=O)c1cnc(SCC(=O)N2CCCc3ccccc32)n(C)c1=O	·	·	·	·	1.7µM	·
CCOC(=O)CNC(=O)N1CCc2ccc(NC(=O)c3ccccc3Cl)cc2C1	–	–	·	·	?	–
CC(C)c1ccc(NC(=O)c2csnn2)cc1	1.78µM	1.58µM	?	–	2.13µM	1.16µM
COC(=O)C(Cc1ccccc1)NC(=O)c1ccc(C)cc1 (stereo not given)	–	–	–	–	6.01µM	–
Cc1cc(Cn2nc(C(=O)NCc3cccc(C(F)(F)F)c3)cc2-c2ccccc2)on1	–	–	·	·	–	–
COC(=O)c1ccccc1NC(=O)C1CCN(C(=O)N2CC(C)Oc3ccccc32)CC1 (stereo not given)	·	·	·	·	4.8µM	·
CCN(CC)CCN1C(=O)C(=O)/C(=C(/O)c2ccc(S(=O)(=O)N3CCOCC3)cc2)C1c1ccc(C)cc1 (stereo not given)	–	–	·	·	–	–
CSc1nsc(SCC(=O)Nc2ccc(F)cc2)n1	–	–	·	·	–	–
Oc1ccc(O)c(Cc2nc3ccccc3s2)c1	–	–	–	–	?	–
COCCCn1c(C)cc(C(=O)COC(=O)C23CC4CC(CC(O)(C4)C2)C3)c1C	0.63µM	?	·	·	?	?
Cc1oc(-c2ccccc2F)nc1Cn1c(SCc2cccc(Cl)c2)nc2ccncc21	·	·	–	·	?	·
Cc1ccc(C(=O)COC(=O)c2ccco2)cc1C	–	–	·	·	1.51µM	23.1µM
N#Cc1ccc(CS(=O)(=O)c2nnnn2-c2ccccc2)cc1	·	·	–	–	·	·
O=C(CSc1ccc2nc(-c3ccccc3)cn2n1)Nc1cccc(F)c1	·	·	·	·	7.57µM	·
CC(C)CCOCc1nc2sc3c(c2c(=O)[nH]1)CCC(C)C3 (stereo not given)	–	–	–	–	–	?
COc1ccc(CCNC(=O)c2ccc3c(c2)N(Cc2ccc(F)cc2)C(=O)CS3)cc1OC	·	·	·	·	–	·
CC(=O)c1ccc(S(=O)(=O)Nc2cccc(-n3cnnn3)c2)cc1	–	–	·	·	–	–
O=C(/C=C/c1ccc(Cl)c(Cl)c1)n1cccn1	–	–	–	–	2.7µM	–
CCOc1cc(-c2nc3c(c(CC)nn3-c3ccccc3)c3cc(OC)c(OC)cc23)ccc1O	·	·	–	·	–	·
Cc1ccc(/C=N/NC(=O)c2csc(C)c2)o1	–	–	–	–	15µM	–
CCN(CC)c1ccc(/C=C(\C#N)C(N)=S)cc1	–	–	·	·	21µM	–
COc1cc(/C=N/NC(=O)Cn2nnc3ccccc32)ccc1O	–	–	–	–	–	–
O=C(NC(=S)N1CCN(c2nc(-c3ccccc3)cs2)CC1)c1cncc(Br)c1	–	–	–	–	?	–
O=C(NC1CC1)c1cc(-c2cccs2)on1	·	·	·	·	11µM	·
C/C(=N\NC(=O)c1ccc(OC2CCCC2)cc1)c1ccc(O)cc1	–	–	·	·	–	–
SMILES	Rab9 prom act	NPC1 prom act	SMN2 splice enh	Luc counter	FLuc counter	ELG1 genotoxic
CSc1ncc(Cl)c(C(=O)Nc2c(C(=O)c3ccc(C)c(F)c3)oc3ccccc23)n1	·	·	–	·	–	·
O=C(COC(=O)CCNS(=O)(=O)c1cccs1)Nc1ccccc1	–	–	·	·	–	–
COCCC(=O)NC1CCCc2c1cnn2-c1cccc(C)c1C (stereo not given)	–	–	·	·	–	–
c1ccc(Nc2nc(-c3cccs3)cs2)nc1	?	?	3.16µM	–	0.757µM	?
COc1ccc(-c2csc(Nc3cccnc3)n2)cc1OC	–	–	–	–	2.4µM	–
Brc1ccc(-c2cn3nc4c(nc3n2)CCCC4)cc1	0.28µM	0.1µM	4µM	?	0.27µM	?
O=C(O)c1cc(N/N=C/c2ccc(N3CCOCC3)cc2)ccc1Cl	?	?	·	·	0.601µM	?
CCN1/C(=C/C=C/C=C/C=C/c2sc3ccccc3[n+]2CC)Sc2ccccc21	–	–	·	·	?	–
Cc1ccccc1OCCC(=O)Nc1ccc2c(C)cc(=O)oc2c1	–	–	·	·	–	–
Fc1ccc(N=c2ssnc2Cl)c(F)c1	–	–	–	–	19µM	–
